Bioassay records (PubChem)
Only a selection was taken, and hits are over-represented in it overall.
PKA inh: PKA (human) kinase inhibition; P17612; PKA Kemptide phosphorylation, Kinase-Glo ATP luminescence; inhibition, % at 6 µM; 0.1% of 65,000 active; AID 524;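 active = inhibition above the screen-wide mean inhibition plus 3 SD, cut at about 21% in these data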
ROCK2 inh: blocks human Rho kinase 2 activity; purified ROCK2, Kinase-Glo ATP depletion luminescence; inhibition, % at 6 µM; O75116; 0.35% of 60,000 active;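 active = inhibition above the screen-wide mean inhibition plus 3 SD, cut at about 18% in these data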;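 note: plate controls were DMSO wells for no effect and Y-27632 control wells after no-enzyme background subtraction for full effect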
D1 mod: allosterically modulates the human D1 dopamine receptor | HEK293 D1, CRE-luciferase, dopamine EC30 potentiation; actives deviate in either direction | AID 641 | P21728 | 5.9% of 58,000 active | B-score at 10 µM;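 active = luminescence count or its row- and column-corrected plate score outside the 99.7% band of the plate's sample wells, on either side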
Target sequence (P21728 whole entry, looked up): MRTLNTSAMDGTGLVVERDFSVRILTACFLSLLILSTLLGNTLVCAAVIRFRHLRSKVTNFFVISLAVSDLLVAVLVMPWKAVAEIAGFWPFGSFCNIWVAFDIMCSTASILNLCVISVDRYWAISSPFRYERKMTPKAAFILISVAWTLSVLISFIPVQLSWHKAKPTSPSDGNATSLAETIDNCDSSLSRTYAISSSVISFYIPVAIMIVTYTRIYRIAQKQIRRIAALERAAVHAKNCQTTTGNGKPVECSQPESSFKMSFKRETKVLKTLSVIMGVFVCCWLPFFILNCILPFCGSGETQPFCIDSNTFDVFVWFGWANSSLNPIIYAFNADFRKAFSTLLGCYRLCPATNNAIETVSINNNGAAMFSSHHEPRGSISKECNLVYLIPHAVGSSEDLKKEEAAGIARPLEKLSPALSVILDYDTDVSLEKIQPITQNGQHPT
JNK3 blocker: JNK3 (human) kinase inhibition; 0.61% of 60,000 active; inhibition, % at 8 µM; purified JNK3 kinase activity, HTS; in the data active = inhibition above about 17%;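 note: 0% = DMSO and 100% = reference inhibitor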
hDAT+cocaine: changed human dopamine transporter uptake under cocaine IC80 | Q01959 | LLC-PK1 hDAT cells, [14C]-dopamine uptake with cocaine IC80; actives deviate in either direction | B-score at 10 µM | 1.3% of 110,000 active;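 active = Z score or B-score, a plate-position-corrected score, falls beyond the plate's 99.7% confidence bounds, in either direction; inactive = both scores lie inside the 99.7% bounds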;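 note: scored against the spread of the other compound wells on the same plate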
D1 PAM confirm: D1 receptor (human) allosteric modulation, confirmed | shares compounds with D1 mod | HEK293 D1 CRE-luciferase, dopamine EC30 potentiation; hits give high values | luminescence at 10 µM | 88% of 2,200 active;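 active = luminescence in either of two replicates above the same-plate mean plus 3 SD of the low-dose dopamine control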
D1 no dopamine: activates D1 CRE-luciferase signal without dopamine present. HEK293 D1 CRE-luciferase, luminescence, no dopamine; hits give high values. luminescence at 10 µM. shares compounds with D1 mod. 0.8% of 1,900 active; in the data active = luminescence above about 3900
Isoprot counter: alters isoproterenol CRE-luciferase response in HEK293 cells. shares compounds with D1 mod. HEK293 D1 CRE-luciferase, isoproterenol EC30 counter-screen. calls only at 10 µM. 63% of 2,200 active;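 active = luminescence in either replicate above plate mean of wells with a partly effective reference agonist dose plus 3 SD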;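 note: isoproterenol raises cAMP through native beta-adrenoceptor Gs so signal bypasses D1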
* marks the source's active call; other numbers are inactive results; i = inactive; nt = not tested or not shown; + = active, no number.

SMILES	PKA inh	ROCK2 inh	D1 mod	JNK3 blocker	hDAT+cocaine	D1 PAM confirm	D1 no dopamine	Isoprot counter
O=C1C=C(c2ccccc2)OC(=O)C1C(=O)c1ccccc1 (configuration not stated)	nt	nt	nt	nt	-0.41	nt	nt	nt
CCOc1cc(C(=S)N2CCOCC2)ccc1OC	nt	nt	nt	nt	1.1	nt	nt	nt
CCCCCCC1C(C#N)=C(N)OC2=C1C(=O)CC(C)(C)C2 (configuration not stated)	2	5	3.7*	-6	0.23	12024*	1864	+
Cc1cc(C)c(COCc2cc(/C=N/O)c(C)cc2C)cc1/C=N/O	nt	nt	nt	nt	0.59	nt	nt	nt
Cn1c(NC(=O)c2cccc(C(F)(F)F)c2)cc(=O)n(C)c1=O	-4	4	7*	9	-0.59	17760*	1560	+
COC(=O)c1cc(=O)nc2sc(-c3ccccc3)nn12	4	nt	0.37	nt	-0.92	nt	nt	nt
N#Cc1nc(-c2ccccc2F)oc1NC1CCCCC1	6	4	9.7*	0	0.38	18604*	1740	+
Clc1cccc(Cl)c1-c1nnc2ccc(N3CCOCC3)nn12	7	8	1.4	4	-0.4	nt	nt	nt
N#Cc1nc(-c2ccc(F)cc2)oc1NCc1ccccc1	11	2	5.7*	1	0.031	8092*	1668	i
O=[N+]([O-])c1cc(Br)c(O)c(/C=N/Nc2nnnn2-c2cccc3ccccc23)c1	nt	nt	nt	nt	-1.8	nt	nt	nt
CCOC(=O)c1ccccc1NC(=O)c1cccs1	4	3	7.2*	11	-0.24	8864*	1480	+
CC(=NCc1cccnc1)C1=C(O)c2ccccc2C1=O	5	6	3*	37*	1.7	5700*	2088	i
COc1cccc(-c2nc(-c3ccccn3)no2)c1	nt	nt	nt	nt	1.1	nt	nt	nt
CC(C)c1ccc(OCc2nc(-c3ccccn3)no2)c(Br)c1	-4	-5	-2	-2	-0.75	nt	nt	nt
COc1ccc(-c2nnc(COc3ccc4ccccc4c3)o2)cc1OC	nt	nt	4.9*	nt	2.9*	20456*	1420	+
COc1cccc(C2=CC(c3cc(OC)ccc3OC)n3nnnc3N2)c1 (configuration not stated)	6	6	4.1*	0	nt	8488*	nt	+
O=C(O)CCn1c(C2CCCCC2)nc2ccccc21	4	-14	0.36	-10	0.072	nt	nt	nt
Clc1ccc2c(c1)C(c1cccs1)=NNC(c1cccnc1)=N2	nt	nt	nt	nt	-0.49	nt	nt	nt
CSC(=NCc1cccnc1)NS(=O)(=O)c1cccs1	-4	-4	0.026	0	0.12	nt	nt	nt
CC(C)n1c(SCC(=O)N2c3ccccc3Sc3ccccc32)nc2c1c(=O)n(C)c(=O)n2C	3	3	5.2*	-2	-0.0085	12564*	nt	+
CCOC(=O)c1cc(C#N)c(N)nc1C	3	2	4.6*	6	-0.67	8556*	nt	+
CCn1nccc1C(=O)Nc1ccc(Cl)cc1Cl	0	5	0.47	-4	-0.31	nt	nt	nt
O=c1c2c3nc4ccccc4nc3n(CCN3CCOCC3)c2ncn1CCN1CCOCC1	12	0	nt	0	nt	nt	nt	nt
CCCn1c(SCC(=O)Nc2cccc(C)n2)nnc1-c1ccco1	-1	0	0.28	5	0.25	nt	nt	nt
CCOC(=O)C1=C(NC(=O)c2ccc(Br)o2)Nc2ccccc2N=C1	-2	-3	19*	3	1.1	24204*	1580	+
SMILES	PKA inh	ROCK2 inh	D1 mod	JNK3 blocker	hDAT+cocaine	D1 PAM confirm	D1 no dopamine	Isoprot counter
Cc1nc(CSc2nnc3scc(-c4ccc(Cl)cc4)n23)cs1	-2	nt	13*	nt	0.18	18280*	nt	+
CC(C)n1c(SCC(=O)Nc2ccccc2N2CCOCC2)nc2c1c(=O)n(C)c(=O)n2C	nt	nt	nt	nt	-0.93	nt	nt	nt
COCCNC(=O)CN1CCN(Cc2cccc(Cl)c2)C1=O	-5	1	-0.81	-6	0.037	nt	nt	nt
Cc1cccc(NC(=O)Cn2c(=O)n(Cc3ccco3)c(=N)c3c4c(sc32)COC(C)(C)C4)c1	-3	-2	8.9*	-6	0.22	6860*	1656	+
Cc1cc(C(=O)N2CCc3ccccc32)n(-c2ccccc2)n1	0	2	5.8*	0	0.48	10356*	1556	+
COc1ccc(-c2cc(C(F)F)n3ncc(C(=O)N4CCN(C(=O)c5ccco5)CC4)c3n2)cc1	6	7	9.4*	5	1.8	13496*	1536	+
Fc1cccc(Cl)c1-c1nnc2ccc(N3CCOCC3)nn12	6	4	16*	6	-0.64	10924*	1424	+
Cc1c(C(=O)Nc2ccc(C(=O)O)cc2)cnn1C	-3	-1	-0.29	0	-0.011	nt	nt	nt
O=C(C1CCN(S(=O)(=O)c2ccccc2)CC1)N1CCOCC1	nt	nt	nt	nt	0.27	nt	nt	nt
CCCS(=O)(=O)c1c(S(=O)(=O)CCC)c2cc(CC)ccn2c1C(=O)OC	-4	-16	6.5*	0	0.87	13540*	1436	+
Cc1ncsc1CCSc1nc2ccccc2c(=O)n1C	5	11	5.3*	9	0.61	10832*	nt	+
Nc1nc(Nc2cccc(C(F)(F)F)c2)nc(C(F)(F)F)n1	7	8	8*	2	-0.31	15108*	1664	+
CNC(=O)c1[nH]cnc1C(=O)Nc1ccc(C)cc1	nt	nt	nt	nt	0.23	nt	nt	nt
CC(=O)N1CCC2(CC1)C(C#N)=C(N)Oc1c2sc2nc(C)cc(C)c12	9	4	4.9*	-1	-0.8	14572*	1432	i
CCOC(=O)c1c(NC(=O)CSc2nnc(-c3cccnc3)n2Cc2ccco2)sc(C)c1C	-3	-1	1	8	0.53	nt	nt	nt
Brc1ccc2nc(CSc3ncn[nH]3)cn2c1	-3	-2	-0.41	3	0.59	nt	nt	nt
CCc1c(C)nc(N)n2c(SCC(=O)N3CCN(c4ccccc4F)CC3)nnc12	4	-2	-0.028	-5	nt	nt	nt	nt
CCOC(=O)c1sc(N)nc1-c1ccccc1	4	0	12*	3	-0.11	13660*	1536	+
CCN(CC)S(=O)(=O)c1ccc2c(c1)nc(SCC(=O)N1CCOCC1)n2-c1ccccc1OC	nt	nt	nt	nt	0.41	nt	nt	nt
O=C1CC(c2cccs2)c2cc3c(cc2N1)OCCO3 (configuration not stated)	5	5	7*	-1	-0.031	10536*	1296	i
NC(=O)C1CCN(c2nc(C3CC3)nc3c2nnn3Cc2ccccc2)CC1	6	-1	15*	-3	-0.35	24680*	1492	+
COc1ccc(-c2nn(C)c(=O)c3ccccc23)cc1CNC(=O)c1ccco1	-6	-2	4.5*	0	0.25	16184*	1660	+
CC(=O)c1cccc(NC(=O)N2CCC(c3nnc(SCC(N)=O)n3C)CC2)c1	-1	-4	3.3*	-2	0.59	4940	nt	i
